Reference: PubChem BioAssay AID1159580 (chemical genetic matrix, 2015)
Where “and” joins values, the source holds several entries; their conditions need not be identical. Equal entries are not always repeated. The whole screen tested about 5,500 compounds, of which about 2,000 (36%) were called active. Not shown: some 18% with an inconclusive outcome. Rule as the data show it: active = normalized growth mostly below about 0.91 (no sharp cut-off); inconclusive = no clear call, values can overlap the other calls; inactive = mostly above about 0.92. The list shows a part of the results.

Experiment: chemical genetic growth profiling, strain panel (AID 1159580);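 also: tested at 20 µM; growth read once vehicle control cultures reached saturation at 30 °C; 1 = growth at the plate median or of vehicle wells; lower values mean less growth of the strain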
Conditions: growth OD

Measured: normalized growth

Cc1ccccc1C(OCCN(C)C)c1ccccc1 (stereo not given)
inactive: S. cerevisiae deletion strains, locus YJR075W, strain HOC1, stronger effect = lower value 0.986 and 0.988 | S. cerevisiae deletion strains, locus YKL009W, strain mrt4, stronger effect = lower value 0.999 | S. cerevisiae deletion strains, locus YKL068W, stronger effect = lower value 0.996 | S. cerevisiae deletion strains, locus YKL085W, strain MDH1 (second series), stronger effect = lower value 1 | S. cerevisiae deletion strains, locus YKL085W, strain MDH1, stronger effect = lower value 1 | S. cerevisiae deletion strains, locus YKL160W, strain elf1, stronger effect = lower value 1.01 | S. cerevisiae deletion strains, locus YKL190W, strain CNB1, stronger effect = lower value 0.996 | S. cerevisiae deletion strains, locus YKR001C, strain vps1, stronger effect = lower value 1.03 | S. cerevisiae deletion strains, locus YKR026C, strain gcn3, stronger effect = lower value 1.01 | S. cerevisiae deletion strains, locus YKR091W, strain srl3, stronger effect = lower value 1.01 | S. cerevisiae deletion strains, locus YLL001W, strain dnm1, stronger effect = lower value 1 | S. cerevisiae deletion strains, locus YLL026W, stronger effect = lower value 1.01 | S. cerevisiae deletion strains, locus YLL041C, strain sdh2, stronger effect = lower value 0.998 | S. cerevisiae deletion strains, locus YLR027C, strain aat2, stronger effect = lower value 0.994 | S. cerevisiae deletion strains, locus YLR039C, strain RIC1, stronger effect = lower value 1.14 | S. cerevisiae deletion strains, locus YLR058C, strain SHM2, stronger effect = lower value 0.996 | S. cerevisiae deletion strains, locus YLR102C, strain apc9, stronger effect = lower value 1 | S. cerevisiae deletion strains, locus YLR113W, strain HOG1, stronger effect = lower value 0.956 | S. cerevisiae deletion strains, locus YLR221C, strain rsa3, stronger effect = lower value 1.01 | S. cerevisiae deletion strains, locus YLR258W, strain gsy2, stronger effect = lower value 1 | S. cerevisiae deletion strains, locus YLR262C, strain YPT6 (second series), stronger effect = lower value 1.05 | S. cerevisiae deletion strains, locus YLR262C, strain YPT6, stronger effect = lower value 1.13 | S. cerevisiae deletion strains, locus YLR268W, strain sec22, stronger effect = lower value 1.05 | S. cerevisiae deletion strains, locus YLR320W, strain mms22, stronger effect = lower value 1.02 | S. cerevisiae deletion strains, locus YLR330W, strain CHS5, stronger effect = lower value 1.01 | S. cerevisiae deletion strains, locus YLR342W, strain FKS1 (second series), stronger effect = lower value 1 | S. cerevisiae deletion strains, locus YLR342W, strain FKS1, stronger effect = lower value 1.03 | S. cerevisiae deletion strains, locus YLR357W, strain rsc2, stronger effect = lower value 1.01 | S. cerevisiae deletion strains, locus YLR370C, strain arc18, stronger effect = lower value 1 | S. cerevisiae deletion strains, locus YLR371W, strain rom2, stronger effect = lower value 1.01 | S. cerevisiae deletion strains, locus YLR384C, strain iki3, stronger effect = lower value 1.01 | S. cerevisiae deletion strains, locus YLR418C, strain cdc73, stronger effect = lower value 0.94 | S. cerevisiae deletion strains, locus YML016C, strain PPZ1, stronger effect = lower value 1 | S. cerevisiae deletion strains, locus YML032C, strain rad52, stronger effect = lower value 1.01 | S. cerevisiae deletion strains, locus YML120C, strain ndi1, stronger effect = lower value 1.01 | S. cerevisiae deletion strains, locus YML124C, strain tub3, stronger effect = lower value 1 | S. cerevisiae deletion strains, locus YMR058W, strain fet3, stronger effect = lower value 0.977 | S. cerevisiae deletion strains, locus YMR078C, strain ctf18, stronger effect = lower value 1.01 | S. cerevisiae deletion strains, locus YMR125W, strain sto1, stronger effect = lower value 1.01 | S. cerevisiae deletion strains, locus YMR129W, stronger effect = lower value 1.01 | S. cerevisiae deletion strains, locus YMR205C, strain PFK2, stronger effect = lower value 1.02 | S. cerevisiae deletion strains, locus YMR223W, strain ubp8, stronger effect = lower value 0.997 | S. cerevisiae deletion strains, locus YMR231W, strain pep5, stronger effect = lower value 0.998 | S. cerevisiae deletion strains, locus YMR263W, strain SAP30, stronger effect = lower value 0.985 | S. cerevisiae deletion strains, locus YMR307W, strain GAS1, stronger effect = lower value 1.01 | S. cerevisiae deletion strains, locus YNL067W, strain RPL9B, stronger effect = lower value 0.994 | S. cerevisiae deletion strains, locus YNL071W, strain lat1, stronger effect = lower value 1 | S. cerevisiae deletion strains, locus YNL128W, strain TEP1, stronger effect = lower value 1 | S. cerevisiae deletion strains, locus YNL153C, strain GIM3, stronger effect = lower value 1.01 | S. cerevisiae deletion strains, locus YNL175C, strain NOP13, stronger effect = lower value 1 | S. cerevisiae deletion strains, locus YNL183C, strain NPR1, stronger effect = lower value 0.945 | S. cerevisiae deletion strains, locus YNL197C, strain WHI3, stronger effect = lower value 1 | S. cerevisiae deletion strains, locus YNL209W, strain ssb2, stronger effect = lower value 1 | S. cerevisiae deletion strains, locus YNL224C, strain SQS1, stronger effect = lower value 0.994 | S. cerevisiae deletion strains, locus YNL233W, strain BNI4, stronger effect = lower value 1.01 | S. cerevisiae deletion strains, locus YNL248C, strain rpa49, stronger effect = lower value 1.01 | S. cerevisiae deletion strains, locus YNL250W, strain rad50, stronger effect = lower value 0.989 | S. cerevisiae deletion strains, locus YNL271C, strain bni1, stronger effect = lower value 1.01 | S. cerevisiae deletion strains, locus YNL298W, strain CLA4, stronger effect = lower value 1.03 | S. cerevisiae deletion strains, locus YNL307C, strain MCK1, stronger effect = lower value 1.02 | S. cerevisiae deletion strains, locus YNL322C, strain KRE1 (second series), stronger effect = lower value 1.03 | S. cerevisiae deletion strains, locus YNL322C, strain KRE1, stronger effect = lower value 0.997 and 0.999 | S. cerevisiae deletion strains, locus YNR049C, strain mso1, stronger effect = lower value 1.02 | S. cerevisiae deletion strains, locus YNR052C, strain pop2, stronger effect = lower value 1.01 | S. cerevisiae deletion strains, locus YOL006C, strain TOP1, stronger effect = lower value 0.986 | S. cerevisiae deletion strains, locus YOL012C, strain htz1 0.949 | S. cerevisiae deletion strains, locus YOL147C, strain pex11, stronger effect = lower value 1.01 | S. cerevisiae deletion strains, locus YOR001W, strain rrp6, stronger effect = lower value 0.994 | S. cerevisiae deletion strains, locus YOR061W, strain CKA2, stronger effect = lower value 1 | S. cerevisiae deletion strains, locus YOR069W, strain VPS5, stronger effect = lower value 1 | S. cerevisiae deletion strains, locus YOR070C, strain gyp1, stronger effect = lower value 0.996 | S. cerevisiae deletion strains, locus YOR080W, strain dia2, stronger effect = lower value 0.996 | S. cerevisiae deletion strains, locus YOR083W, strain WHI5 (second series), stronger effect = lower value 1 | S. cerevisiae deletion strains, locus YOR083W, strain WHI5, stronger effect = lower value 1.02 | S. cerevisiae deletion strains, locus YOR106W, strain vam3, stronger effect = lower value 1.03 | S. cerevisiae deletion strains, locus YOR136W, strain idh2, stronger effect = lower value 0.988 | S. cerevisiae deletion strains, locus YOR144C, strain elg1, stronger effect = lower value 1 | S. cerevisiae deletion strains, locus YOR184W, strain ser1, stronger effect = lower value 1.03 | S. cerevisiae deletion strains, locus YOR231W, strain MKK1, stronger effect = lower value 0.961 | S. cerevisiae deletion strains, locus YOR265W, strain rbl2, stronger effect = lower value 0.994 | S. cerevisiae deletion strains, locus YOR270C, strain vph1, stronger effect = lower value 0.972 | S. cerevisiae deletion strains, locus YOR290C, strain snf2, stronger effect = lower value 1.03 | S. cerevisiae deletion strains, locus YOR316C, strain cot1, stronger effect = lower value 1 | S. cerevisiae deletion strains, locus YPL051W, strain arl3, stronger effect = lower value 0.994 | S. cerevisiae deletion strains, locus YPL078C, strain atp4, stronger effect = lower value 1 | S. cerevisiae deletion strains, locus YPL106C, strain sse1, stronger effect = lower value 1.02 | S. cerevisiae deletion strains, locus YPL240C, strain hsp82, stronger effect = lower value 0.982 | S. cerevisiae deletion strains, locus YPL241C, strain CIN2, stronger effect = lower value 1 and 0.994 | S. cerevisiae deletion strains, locus YPL256C, strain CLN2, stronger effect = lower value 0.933 | S. cerevisiae deletion strains, locus YPR119W, strain clb2, stronger effect = lower value 1 | S. cerevisiae deletion strains, locus YPR141C, strain kar3, stronger effect = lower value 0.994 | S. cerevisiae deletion strains, locus YPR163C, strain tif3, stronger effect = lower value 1.01 | S. cerevisiae deletion strains, locus YPR167C, strain met16, stronger effect = lower value 1 | S. cerevisiae deletion strains, strain wtn01, stronger effect = lower value 1.02 | S. cerevisiae strains, strain wild type, stronger effect = lower value 0.989
